Most compounds without a hit are left out; they make up all but 3.1% or so of the library.
Mito fusion act: inhibitors of mitochondrial division or activators of mitochondrial fusion | S. cerevisiae fusion-defective mutant growth rescue, CellTiterGlo 48 h | hit rate 0.23% among 320,000 | AID 485298 | Potency, µM (top dose mostly 46.1 µM), actives largely listed as activators; also: nearly all actives have a fitted effect of over 45% in size
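Yeast fusion mutant, YPEG (non-fermentable carbon), compound, 48 h at 37C non-permissive; CellTiterGlo added, 10 min RT, luminescence read. Rescued growth = division inhibition.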
IDH1 R132H inh: inhibitors of human mutant IDH1 R132H | O75874 | IDH1-R132H enzyme, NADPH consumption, diaphorase/resazurin fluorescence | Potency, µM (highest dose often 76.6 µM), actives largely listed as inhibitors | hit rate 0.093% among 390,000; also: nearly all actives have a fitted effect of over 65% in size
Target sequence (O75874 whole entry R132H, stated change not applied): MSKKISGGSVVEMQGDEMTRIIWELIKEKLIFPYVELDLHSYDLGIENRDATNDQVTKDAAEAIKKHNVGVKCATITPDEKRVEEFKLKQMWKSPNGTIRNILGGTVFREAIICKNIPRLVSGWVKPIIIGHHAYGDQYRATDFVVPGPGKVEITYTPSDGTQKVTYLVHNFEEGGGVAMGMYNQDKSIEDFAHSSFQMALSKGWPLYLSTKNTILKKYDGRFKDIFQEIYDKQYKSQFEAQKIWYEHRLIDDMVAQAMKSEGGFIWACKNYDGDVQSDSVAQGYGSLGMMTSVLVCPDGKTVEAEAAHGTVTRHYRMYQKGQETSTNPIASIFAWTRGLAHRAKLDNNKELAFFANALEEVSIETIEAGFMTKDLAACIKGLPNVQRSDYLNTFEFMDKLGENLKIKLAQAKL
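IDH1-R132H (0.5 ug/mL dispensed) in pH 7.5 Tris buffer was preincubated 30 min with compound, then given a substrate mix of 0.016 mM NADPH and 2 mM alpha-KG for 80 min at room temperature; remaining NADPH was read by diaphorase/resazurin fluorescence.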
TrxR1 substrate: is turned over as a substrate by rat TrxR1; O89049; purified TrxR1 substrate turnover, NADPH consumption readout; Potency, µM (titrated, usually from 114 µM); hit rate 0.01% among 390,000; AID 588456; also: nearly all actives have a fitted effect of over 50% in size
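Rat TrxR1, dispensed at 90 nM, was prereduced with 400 uM NADPH (final) for 5 min at ~22 deg C, then incubated with compound 15 min before 400 uM selenite. A first-read NADPH fluorescence drop versus no-compound background flagged substrates.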
TrxR1 inh: rat TrxR1 inhibition; O89049; recombinant rTrxR1, NADPH fluorescence consumption, selenite substrate; Potency, µM (titrated, usually from 114 µM), most hits filed as inhibitors; hit rate 1% among 390,000; AID 588453; also: nearly all actives have a fitted effect of over 65% in size
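Rat TrxR1 (90 nM in the dispensed reagent) was pre-reduced with 400 uM NADPH for 5 min at room temperature, then incubated with compound for 15 min. After 400 uM selenite was added, NADPH fluorescence (Ex 340/Em 450 nm) was followed for 8 min.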
A549 viability: kills or reduces viability of A549 cells in Nrf2 counter-screen. A549 ARE-Fluc cells, CellTiter-Fluor viability, 18-24 h. Potency, µM (titrated, usually from 46 µM), actives largely listed as inhibitors. hit rate 0.16% among 390,000. AID 504648
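Cytotoxicity counterscreen: CellTiter-Fluor fluorescence was measured in A549 ARE_Fluc cells after 18-24 h of compound exposure in a concentration series. The subsequent BugLite luminescent read reports ARE-luciferase activity.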
Nrf2 block: Nrf2 pathway inhibition; A549 ARE-Fluc reporter, luciferase luminescence, 18-24 h; AID 504444; hit rate 2.1% among 360,000; Potency, µM (series often up to 46 µM), hits mostly inhibitors; also: nearly all actives have a fitted effect of over 60% in size
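A549 ARE_Fluc cells, 5000/well, 5% FBS OPTI-MEM; compounds in dose-response, 18-24 h at 37 °C/5% CO2; CellTiter-Fluor viability read (Ex 405/Em 525), then BugLite luciferase luminescence = Nrf2 activity.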
Numbers stand for hits; n = inactive; u = inconclusive; x = no result given; [ ] = remark or other dose. Calls follow the shape of the dose curve; as a rule, active = well fitted curve in the direction sought with a large enough effect; inconclusive = small, poorly fitted or top-dose-only effect, or another doubt; inactive = no such curve, though single readings can be large; an effect the other way counts as inactive or inconclusive.

SMILES	Mito fusion act	IDH1 R132H inh	TrxR1 substrate	TrxR1 inh	A549 viability	Nrf2 block
Cc1cccc(-c2nc3nc(C)cc(NC(C)c4ccccc4)n3n2)c1 (stereo not drawn)	x	n	n	n	u	x
Cc1cccc(NC(=O)c2c(NC(=O)C(F)(F)F)sc3c2CCCCC3)c1	x	n	n	n	u	2.6µM
Cc1cc(Nc2cccc(C(F)(F)F)c2)ncn1	x	n	n	n	n	n
Cc1ccc(-c2nc(CS(=O)(=O)CC(=O)N3CCN(C)CC3)c(C)o2)cc1	n	n	n	n	n	n
CC(=O)Oc1c(C)cc(Cl)cc1C(=O)Nc1ccc([N+](=O)[O-])cc1Cl	n	n	n	n	2.6µM	1.6µM
COc1ccc(C)cc1S(=O)(=O)N1CCCC(C(=O)N2CCN(c3ccccc3)CC2)C1 (stereo not drawn)	n	n	n	n	n	25.9µM
Cc1cc(-c2ccccc2)cc(-c2ccccc2)[n+]1C	n	n	n	n	n	12µM
NC(=O)/C(=C/c1ccco1)NC(=O)c1ccc(Br)o1	x	n	n	11µM	n	n
Cc1cccc(NC(=O)CSc2ncc(-c3ccc(Br)cc3)[nH]2)c1	x	n	n	n	n	n
CC1(C)Cc2c(c(-c3ccco3)nc3sc4c(NCCCO)ncnc4c23)CO1	n	n	n	7.9µM	n	n
Oc1ccc(C[C@H]2CNC(=S)N2CC2CCCN2C[C@H](Cc2ccccc2)N2C[C@H](Cc3ccc(O)cc3)N(CCc3ccccc3)C2=S)cc1 (stereo partly drawn)	x	n	n	n	u	15µM
CCC(=O)Nc1cc(SCCO)cc([N+](=O)[O-])c1	n	n	n	n	n	u
Cc1cc(C)nc(NS(=O)(=O)c2ccc(NC(=O)c3cc4c(=O)n5cccc(C)c5nc4n3C)cc2)n1	n	n	n	n	n	23µM
CCOC(=O)C(=Cc1ccc(F)cc1)C(=O)OCC	n	x	x	x	x	x
O=C(c1ccccc1)N1N=C(c2ccccc2)CC1c1ccccc1O (stereo not drawn)	n	n	n[11.4 µM]	n	u	u
CCc1ccc2oc(-c3ccc(NC(=O)c4cccc(Cl)c4Cl)cc3)nc2c1	x	n	n	n	n	8.2µM
O=c1c2ccccc2sn1-c1ccc(Cl)c(S(=O)(=O)N2CCOCC2)c1	x	x	n	n	n	n
Nc1sc2c(c1C(=O)NC1CCS(=O)(=O)C1)CCC2 (stereo not drawn)	n	n	n	25.1µM	n	n
COC(=O)[C@@H]1[C@@H](C#N)C2(c3ccccc3-c3ccccc32)N(c2ccc(Cl)cc2)N1C#N	n	n	n	7.94µM	n	n
C=Cc1cc2c(s1)c1cnn(Cc3ccccc3F)c(=O)c1n2C	x	x	x	x	n	n
O=C(CCCn1c(=O)c2cccn2c2ccccc21)NCc1ccccc1Br	x	n	n	n	n	n
CCN(CC)CCC(=O)Nc1cccc2c1C(=O)c1ccccc1C2=O	n	n	n	n	21µM	16µM
CC(C)Cc1nnc(NC(=O)CCC(=O)N2CCN(Cc3ccc(F)cc3)CC2)s1	n	n	n	n	n	u
CN(C)c1ncc(C2=C(Cl)C(=O)C(N3CCCC3)=C(Cl)C2=O)s1	x	n	n	2.5µM	n	n
NNc1ccc2c(C(F)(F)F)cc(C(F)(F)F)nc2n1	n	n	n	n	n	u
SMILES	Mito fusion act	IDH1 R132H inh	TrxR1 substrate	TrxR1 inh	A549 viability	Nrf2 block
Cc1ccc2c(c1)N(C(=O)CCC(=O)NCc1ccccc1)CC(C)O2 (stereo not drawn)	n	n	n	n	n	u
O=C(NC1CCC(O)CC1)c1ccc(-c2ccc([N+](=O)[O-])cc2)o1 (stereo not drawn)	n	n	n	3.2µM	u	u
CC(=O)OCCCNc1cc(Sc2nc3ccccc3s2)c2nonc2c1[N+](=O)[O-]	n	n	n	0.32µM	n	n
O=C(N/N=C/c1ccc([N+](=O)[O-])o1)c1ccccc1NS(=O)(=O)c1cccs1	n	n	n	39.8µM	n	n
COc1ccccc1N1CCN(C(=O)c2ccc3c(=O)n(Cc4ccc5c(c4)OCO5)c(=O)[nH]c3c2)CC1	n	n	n	n	n	15µM
Cc1ccc(N[S+](=O)([O-])c2cc3c(cc2CCc2ccccc2)NC(=O)CO3)cc1C	x	x	x	x	n	n
CN(C)c1ccc2ccc3cccc4ccc1c2c34	x	x	n	n	x	x
FC(F)(F)c1cccc(N2CCN(C(=S)NC3CCCC3)CC2)c1	n	n	n	n	n	23.1µM
O=C(c1cc(S(=O)(=O)N2CCN(c3ccccc3)CC2)ccc1Cl)N1CCCCCCC1	14.1µM	n	n	n	n	20.6µM
CC(C)(C)OC(=O)N1CCC(c2c(C(=O)N3CCN(c4ccccc4)CC3)cnn2-c2ccccc2)CC1	x	n	n	n	n	n
C=CCn1c(C)cc(-c2csc(NC(=O)C3CCN(c4ncnc5sc(C)c(C)c45)CC3)n2)c1C	x	n	n	n	n	n
Cc1ccc2c(c1)c1c(c(=O)n(Cc3ccccc3)c(=O)n1Cc1ccccc1F)n2C	x	n	n	n	n	n
Cc1ccc(Cn2c(CCNC(=O)c3cccc(C)c3)nc3ccccc32)cc1	x	n	n	n[0.457 µM]	n	u
CCCOc1ccc(C(=O)CCN2CCCCC2)cc1	n	n	n	u	n	n
Cc1ccc(S(=O)(=O)N(C(=O)c2ccncc2)c2ccc(OC(=O)c3ccncc3)c3ccccc23)c(C)c1	n	n	n	n	n	n
O=[N+]([O-])c1ccc([S+](=O)([O-])N2CCN([S+](=O)([O-])c3ccc4c(c3)OCCO4)CC2)c([N+](=O)[O-])c1	x	x	x	x	n	n
Cc1ccc(-c2cc(NC(=O)C(C)Oc3ccccc3F)on2)cc1 (stereo not drawn)	x	n	n	n	n	n
Cc1ccc(Nc2cc(C)nn2-c2nc(C)cc(=O)[nH]2)cc1	n	n	n	n	12.6µM	1.78µM
Cc1ccc(C(=O)Nc2c(-c3ccccc3)nc3ccccn23)cc1C	x	n	n	n	n	n[9.27 µM]
CCn1cc(C(=O)NCCCOC)c(=O)c2cc(S(=O)(=O)N3CCc4ccccc4C3)ccc21	x	n	n	n	n	n
COc1ccc(NC(=O)Cn2c(=O)n(CCc3ccccc3)c(=O)c3sc4ccccc4c32)cc1	x	n	n	n	n	u
COc1ccc(-c2nc3ccc(NC(C)=O)cc3c(=O)n2Cc2ccccc2)cc1COc1ccc(NC(C)=O)cc1	x	x	n	20µM	n	n
CCc1nnc(NS(=O)(=O)c2ccc(NC(=S)NC(=O)/C=C/c3ccc(F)cc3)cc2)s1	n	n	n	50µM	n	n
Cc1ccc(C(=O)Nc2cccc(S(=O)(=O)N3CCCCC3)c2)cc1[N+](=O)[O-]	n	n	n	n	n	16.4µM
